Assay outcomes (PubChem)
Sampled rows, rich in hits. Any-hit rate of the full collection: about 8.7%.
BAZ2B inh – BAZ2B (human) inhibition | AlphaScreen BAZ2B-H3K14Ac peptide displacement | Potency, µM (series often up to 114 µM), actives largely listed as inhibitors | actives 4.4% (n = 360,000) | AID 504333; further: nearly all actives have a fitted effect of over 60% in size
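AlphaScreen luminescence quantifies BAZ2B engagement of H3K14Ac peptide; the protein and biotinylated peptide are both at 50 nM final, buffer PBS pH 7.4 with 0.01% Tween-20, all steps at room temperature.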
HP1b chromo inh – inhibitors of HP1-beta chromodomain binding to methylated histone tails; P83916; AID 540317; AlphaScreen HP1-beta / biotin-H3K9me3 peptide binding; actives 0.56% (n = 390,000); Potency, µM (doses to about 114 µM), usual class: inhibitors; further: nearly all actives have a fitted effect of over 70% in size
Target sequence (P83916 whole entry, looked up): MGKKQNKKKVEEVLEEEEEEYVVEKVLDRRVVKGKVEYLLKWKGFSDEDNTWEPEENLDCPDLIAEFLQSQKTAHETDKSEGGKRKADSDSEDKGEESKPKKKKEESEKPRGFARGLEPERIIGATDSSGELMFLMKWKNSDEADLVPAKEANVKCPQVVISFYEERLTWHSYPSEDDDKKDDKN
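HP1-beta protein (50 nM final) preincubated 30 min at room temperature with biotinylated H3(1-18)K9me3 peptide (50 nM) in PBS pH 7.4, 0.01% Tween-20, then compound added for 30 min. AlphaScreen streptavidin donor/nickel chelate acceptor beads (10 ug/mL final), 30 min dark, luminescence read.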
JMJD2A Tudor inh – inhibitors of human JMJD2A Tudor domain. O75164. AlphaScreen JMJD2A-Tudor / H3K4me3 peptide binding. Potency, µM (doses to about 114 µM), most hits filed as inhibitors. actives 4.4% (n = 390,000). AID 504339; further: nearly all actives have a fitted effect of over 50% in size
Sfp inh – inhibitors of Bacillus subtilis Sfp phosphopantetheinyl transferase. Q9F4F7. Biochemical Sfp PPTase activity, qHTS. Potency, µM, most hits filed as inhibitors. actives 3.5% (n = 310,000). AID 1490;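 further: the enzyme is Sfp with the accession as filed and its product quenches rhodamine fluorescence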
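Compounds were incubated with enzyme (final 15 nM) for 15 min at room temperature before substrate addition started the reaction. Fluorescence at 525 nm excitation, 598 nm emission was recorded immediately and after 30 minutes.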
G9a inh – inhibitors of human histone lysine methyltransferase G9a | Q96KQ7 | G9a H3K9 monomethylation, AlphaScreen, 2 h | Potency, µM (series often up to 102 µM), usual class: inhibitors | actives 8.8% (n = 350,000); further: nearly all actives have a fitted effect of over 75% in size
Target sequence (Q96KQ7 913-1193 limits assumed): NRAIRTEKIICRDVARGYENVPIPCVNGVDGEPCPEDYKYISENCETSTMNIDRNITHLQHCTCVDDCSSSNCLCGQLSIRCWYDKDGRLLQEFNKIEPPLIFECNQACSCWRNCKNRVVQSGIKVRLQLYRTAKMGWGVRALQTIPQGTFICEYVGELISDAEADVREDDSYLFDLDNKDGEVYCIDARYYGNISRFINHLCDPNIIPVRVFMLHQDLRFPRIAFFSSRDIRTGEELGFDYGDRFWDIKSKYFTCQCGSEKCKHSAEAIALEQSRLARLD
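Signal arises when biotinylated H3K9 peptide, once monomethylated, bridges streptavidin donor and antibody-captured acceptor beads. Enzyme at 20 nM was preincubated 15 min with test compounds; peptide 500 nM and SAM 20 uM then reacted for 2 h.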
12-LOX inh – blocks human arachidonate 12S-lipoxygenase | actives 1.1% (n = 580,000) | AID 1671190 | P18054 | purified 12hLO, xylenol orange hydroperoxide absorbance | Potency, µM (top dose mostly 108 µM), hits mostly inhibitors
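Purified human 12hLO at 150 nM in 25 mM Hepes, 0.01% Triton X-100, pH 7.0, preincubated 15 min at room temperature with compound. Reaction started with 40 uM arachidonic acid, 30 min at room temperature. Hydroperoxide measured by Fe-xylenol orange, 573/405 nm absorbance ratio.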
Numbers stand for hits; – = inactive; ? = inconclusive; · = no result given; ! = repeats disagree; [ ] = remark or other dose. The call rests on the fitted dose curve; in most records, active means well fitted curve in the direction sought with a large enough effect; inconclusive means small, poorly fitted or top-dose-only effect, or another doubt; inactive means no such curve, though single readings can be large; an effect the other way counts as inactive or inconclusive.

SMILES	BAZ2B inh	HP1b chromo inh	JMJD2A Tudor inh	Sfp inh	G9a inh	12-LOX inh
COc1ccc(N=c2cc(-c3ccc(OC)cc3)oc3ccccc23)cc1	28.2µM	–	39.8µM	?	14.1µM	–
CN(C)C(CNC(=O)c1cc(S(=O)(=O)N(C)c2ccc(F)cc2)ccc1Cl)c1ccco1 (stereo not drawn)	–	–	–	·	–[12.7 µM]	–
CSc1cc2c(s1)c1cnn(Cc3cccc(N)c3)c(=O)c1n2C	·	·	3.5µM	·	·	·
O=C(Nc1nc2c(F)cc(F)cc2s1)C1CC(=O)N(Cc2ccco2)C1 (stereo not drawn)	?	–	–[11.4 µM]	10µM	·	?
O=C(O)c1cc2nccc(-c3ccco3)n2n1	?	–	89µM	–	50µM	–
COC1=C(Nc2ccc(OC)cc2)C(=O)c2ccccc2C1=O	8.9µM	22µM	20µM	?	10µM	–
CC1CCc2c(sc(NC(=O)Cn3nc(C(F)(F)F)c4c3CCCCC4)c2C#N)C1 (stereo not drawn)	–	–	–	50µM	?	?
C/C=C/c1ccc(OCCOCCNCc2ccccc2)c(OC)c1	50µM	–	28µM	–	7.9µM	?
Cc1ccc(C(=O)Cn2cncn2)cc1	–	–	–	–	50µM	?
COc1cc2c(C#N)c(N3CCCC3)nc(N)c2c(N)n1	–	–	–	4µM	–	–
O=C(c1cccc(S(=O)(=O)NC2CC2)c1)N1CCN(c2ccccc2O)CC1	·	·	·	·	·	–
COC(=O)c1ccc(-c2ccc(C(c3c(C)[nH][nH]c3=O)c3c(C)[nH][nH]c3=O)o2)cc1	8.9µM	–	32µM	50µM	1.4µM	35µM
COc1ccc(NC(=O)c2cc([N+](=O)[O-])ccc2NC(=O)CNCc2ccccn2)c(OC)c1	?	–	79µM	45µM	28µM	–
CN1CCC(Oc2nccnc2N2CCc3ccccc32)C1 (stereo not drawn)	·	·	·	·	·	–
CCOc1cc(N2CCOCC2)c(OCC)cc1NC(=O)CSc1ncn[nH]1	–	–	–	–	45µM	–
O=C(c1cccc(S(=O)(=O)N2CCc3ccccc3C2)c1)N1CCN(c2ccc(O)cc2)CC1	?	?	?	–	2.51µM	?
C=C(C)COc1ccc2cc(-c3ccc(OC)cc3OC)c(=O)oc2c1	·	·	·	·	·	–
Cc1ccccc1C(=O)N1CCC(c2nn(-c3ccccc3)c(=O)[nH]2)CC1	·	·	·	·	·	–
CCn1cnnc1-c1nn(C)c2c1CN(C(=O)C(C)c1ccccc1)CC2 (stereo not drawn)	·	·	·	·	·	–
CC(C)(C)c1cc(Cc2cc(C(C)(C)C)c(O)c(C(C)(C)C)c2)cc(C(C)(C)C)c1O	·	·	·	·	·	–
N#C/C(=C/c1cn(CC(=O)O)c2ccccc12)C(=O)NCc1ccccc1	?	–	–	–	56µM	–
COc1cc(C)ccc1OCCCCNCc1ccccc1	?	–	18µM	–	·	?
CC(C)(C)NC(=O)CSc1nnc(-c2cccnc2)o1	·	·	·	·	·	–
O=C(O)c1ccc(N/N=C/c2ccc3nccnc3c2)cc1	–	–	–	–	50µM	–
Cc1ccc(S(=O)(=O)NC[C@H]2OC[C@@H](NCc3ccncc3)[C@@H]2O)cc1	·	·	·	·	·	–
SMILES	BAZ2B inh	HP1b chromo inh	JMJD2A Tudor inh	Sfp inh	G9a inh	12-LOX inh
COc1ccc(NC(=O)CCCn2c(=O)c3sccc3n(Cc3ccc(C)cc3C)c2=O)cc1	–	–	–	50µM	–	–
CSc1ccc2c(c1)N(C(=O)COC(=O)c1ccc3c(c1)OCO3)c1ccccc1S2	·	·	·	·	·	–
CCC(=O)Nc1cccc(C(=O)N2CCN3C(=O)CN(C)C(=O)C3C2)c1 (stereo not drawn)	·	·	·	·	·	–
O=C1N(Cc2cccnc2)C[C@@H]2C[C@@H](c3ccc(-c4ccccc4)cc3)N3CCC[C@@]123	–	–	–	–	50µM	–
Cn1ncc(N2CCC(NC(=O)CC3CCCCC3)CC2)cc1=O	·	·	·	·	·	–
COc1ccc(-c2oc(=O)c3cc(OC)c(OC)cc3c2C#CC2(O)CCCCC2)cc1	·	–	–	·	·	–
O=C1CSC(=S)N1N=Cc1ccccc1O	·	?	17.8µM	·	·	6.31µM
CSc1cccc(NC(=S)N2CCC(N(C)C3CCCCC3)CC2)c1	–	–	–	–	50µM	–
COc1ccc(NC(=O)CN2C(=O)S/C(=C/c3cccn3-c3ccc(C(=O)O)cc3)C2=O)cc1	17.8µM	·	·	–	22.4µM	–
NC(=O)c1sc(=S)n2c1[nH]c(=O)c1sccc12	–	–	?	40µM	18µM	?
COc1ccccc1NC1CN(C(=O)OC(C)(C)C)C1	·	·	·	·	·	–[12.5 µM]
COc1cccc(C(=O)N2CCc3nc(-c4ccc(Cl)cc4)nc(-c4ccccc4)c3C2)c1	·	·	·	·	·	–
O=C1N[C@H](CCC(=O)N2CCN(CCc3ccncc3)CC2)C(=O)Nc2ccccc21	·	·	·	·	·	–
Cc1cc(/C=C\c2nc(O)c([N+](=O)[O-])c(=O)[nH]2)c(C)n1-c1ccccc1	45µM	?	56µM	–	50µM	?
CN(C)CCCC1Sc2ccccc2Sc2ccccc21 (stereo not drawn)	·	71µM	20µM	·	·	?
COCCN(CCOC)C(=O)[C@@H](C)C1CC[C@@]2(C)CC[C@H](NC(=O)COC)[C@@H](C)[C@@H]2[C@H]1O (stereo partly drawn)	·	·	·	·	·	–
COc1cc(/C=N/N2CCN(Cc3ccc(C)cc3)CC2)cc(OC)c1O	56µM	?	40µM	–	·	?
CCCC1=C(C(=O)OCC)C(c2c(C)nn(-c3ccccc3)c2Cl)C(C#N)=C(N)O1 (stereo not drawn)	–	–	–	–	?	–
CCOC(=O)c1c(NC(=O)c2ccoc2C)sc(C)c1C	–	–	–	?	–[2.33 µM]	–
Clc1ccc(C2CC(c3ccc(Br)cc3)=NO2)cc1 (stereo not drawn)	·	·	·	·	·	–
O=S(Cc1cccc(F)c1)Cc1cccc(C(F)(F)F)c1 (stereo not drawn)	·	·	·	·	·	–
O=C(c1cc(Cl)ccc1Cl)N1CCN(C(=O)c2cc(Cl)ccc2Cl)CC1	·	·	·	·	·	–
Cc1cccc(OCC(=O)N2CCCN(c3cc(-c4ccc(Cl)cc4)[nH]n3)CC2)c1	·	·	·	·	·	–
Cc1ccc(C)c(N2CCN(C(=O)c3cc4ccc5cccnc5c4[nH]3)CC2)c1	–	–	?	·	–	–
O=C(O)C(=O)/C(=C\c1ccc(Cl)cc1)c1ccc2ccccc2n1	?	–	22.4µM	–	–	?
CC1C(=O)N(Cc2ncc(-c3ccc(F)cc3)o2)C(=O)N1c1ccccc1 (stereo not drawn)	·	·	·	·	·	–
Nc1cccc(C(=O)NCC2CCN(Cc3cc(F)cc(F)c3)C2)c1 (stereo not drawn)	·	·	·	·	·	–
Cc1cccc(NC(=O)C2CCN(C(=O)[C@@H]3Cc4ccccc4CN3)CC2)c1	–	–	–	–	?	?
CN(C)C(=S)N(C)C	·	·	·	·	·	–
